According to PubChem BioAssay (NCATS):
Records with an inconclusive call do not appear. Values without a mark were called inactive. Calls of active or inactive are those of the source. Calls follow the shape of the dose curve; as a rule, active = well fitted curve in the direction sought with a large enough effect; inconclusive = small, poorly fitted or top-dose-only effect, or another doubt; inactive = no such curve, though single readings can be large; an effect the other way counts as inactive or inconclusive.

assay: Viability qHTS for spleen associated tyrosine kinase inhibitor (SYKi) drug resistant MV4-11 cells (AID 1963824); conditions: SYKi-resistant MV4-11 viability, CellTiter-Glo, 72 h; series mostly up to 45 µM; also: nearly all actives have a fitted effect of over 35% in size
How it was run: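 SYK inhibitor-resistant MV4-11 AML cells, 500 per well, added to predispensed compounds and incubated 72 hr at 37 C, 5% CO2. Viability measured by CellTiter-Glo luminescence after 10 min at room temperature.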
Potency is read from the fitted curve at half-maximal effect.

With `Nc1c(I)cc(I)c(C(=O)N(CCC(=O)O)c2ccccc2)c1I` as the compound, how does the Potency read?
The Potency was “inactive”.

With `CC(C)(C)NC(=O)c1cncn1C1CCN(c2ccc(-c3nnc(C(F)(F)F)o3)cn2)CC1` as the compound, how does the Potency read?
The Potency was 2950 nM (active).

With `CN[C@@H]1[C@H](O[C@H]2[C@H](O[C@@H]3[C@@H](O)[C@H](O)[C@@H](N=C(N)N)[C@H](O)[C@H]3N=C(N)N)O[C@@H](C)[C@]2(O)C=O)O[C@@H](CO)[C@H](O)[C@H]1O` as the compound, how does the Potency read?
The Potency was “inactive”.

Which Potency does the source give for `CC(C)n1cc(-c2ccc3c(c2)N(C)CC3)c2c(NS(=O)(=O)c3ccn(C)n3)ccnc21` here?
Its Potency is 18600 nM (active).

For `CC1c2cccc(O)c2C(O)=C2C(=O)C3(O)C(O)=C(C(N)=O)C(=O)C(N(C)C)C3C(O)C21` (stereo not drawn), which Potency is on record?
Its Potency is 11800 nM (active).

For `S=c1[nH]c2ccccc2s1`, which Potency is on record?
The Potency was 545 nM (active).

assay: Cellular viability qHTS for adrenocortical cancer (ACC) cell line SW-13 (AID 1963989); conditions: SW-13 ACC cells viability, CellTiter-Glo, 48 h; activity (max response): active compounds read low; also: nearly all actives have a fitted effect of over 65% in size;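 as to activity (max response): cells grown in serum-free medium with ITS supplement; % is scaled to controls: 0 for no effect and ±100 for the full control effect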
How it was run: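 Luminescent ATP read-out (CellTiter-Glo, 20 min at room temperature) measured metabolically competent SW-13 cells after 48 h compound treatment. Final concentrations spanned up to 46 uM; bortezomib served as positive control.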

With `CCNC(=O)CCC/C=C\C[C@@H]1[C@@H](/C=C/C(O)CCc2ccccc2)[C@@H](O)C[C@@H]1O` (stereo partly drawn) as the compound, how does the activity (max response) read?
The activity (max response) was -10.9%.

For `COc1cc2c(cc1OC)CN(C(=O)[C@H](C)N[C@@H](CCc1ccccc1)C(=O)O)[C@H](C(=O)O)C2`, which activity (max response) is on record?
The activity (max response) was 4.46%.

For `CN(C)C/C=C/C(=O)Nc1ccc(C(=O)N2CCC[C@@H](Nc3ncc(Cl)c(-c4c[nH]c5ccccc45)n3)C2)cc1`, which Potency is on record?
Its Potency is 251 nM (active).

Which activity (max response) does the source give for `CC(Nc1ncnc2nc[nH]c12)c1cc2cccc(Cl)c2c(=O)n1-c1ccccc1` (stereo not drawn) here?
The activity (max response) was -2.7%.

Which activity (max response) does the source give for `NC1CCN(c2cccc(Cl)n2)CC1` here?
The activity (max response) was 2.41%.

For `CO[C@H]1/C=C/O[C@@]2(C)Oc3c(C)c(O)c4c(O)c(c5c(nc6cc(C)ccn65)c4c3C2=O)NC(=O)/C(C)=C\C=C\[C@H](C)[C@H](O)[C@@H](C)[C@@H](O)[C@@H](C)[C@H](OC(C)=O)[C@@H]1C`, which Potency is on record?
Its Potency is 25100 nM (active).

Which Potency does the source give for `CC[C@@]1(O)C(=O)OCc2c1cc1n(c2=O)Cc2c-1nc1cc(F)c(C)c3c1c2[C@@H](N)CC3` here?
The Potency was 794 nM (active).

For `NCCCC[C@H](NC(=O)[C@@H](NC(=O)[C@H](Cc1c[nH]c2ccccc12)NC(=O)[C@H](CCCCN)NC(=O)[C@H](CCCCN)NC(=O)[C@H](Cc1c[nH]c2ccccc12)NC(=O)[C@H](Cc1c[nH]c2ccccc12)NC(=O)[C@H](CCCCN)NC(=O)[C@@H](N)CCCCN)C(c1ccccc1)c1ccccc1)C(N)=O`, which Potency is on record?
Its Potency is 31600 nM (active).

For `O=C(NC[C@H](O)CN1CCc2ccccc2C1)c1ccnc(NC2CCC2)c1`, which activity (max response) is on record?
Its activity (max response) is -19.6%.

For `CCOC(=O)NNc1nncc2ccccc12`, which activity (max response) is on record?
Its activity (max response) is 4.25%.

With `CC(C)(O)C1CCC(Nc2ccc3ncc(-c4cccc(C(F)(F)F)c4)n3n2)CC1` (stereo not drawn) as the compound, how does the activity (max response) read?
Its activity (max response) is -17.2%.

Which activity (max response) does the source give for `CC1CC(OC(=O)c2ccccc2O)CC(C)(C)C1` (stereo not drawn) here?
Its activity (max response) is 10.4%.

For `C=CC(=O)Nc1cccc(Oc2nc(Nc3ccc(N4CCN(C)CC4)cc3)nc3ccsc23)c1`, which Potency is on record?
Its Potency is 3160 nM (active).

For `CC(/C=C1\SC(=S)N(CC(=O)O)C1=O)=C\c1ccccc1`, which activity (max response) is on record?
The activity (max response) was 4.22%.

With `Cc1ccc(NC(=O)NCc2ccc3c(c2)CN(C2CCC(=O)NC2=O)C3=O)cc1Cl` (stereo not drawn) as the compound, how does the Potency read?
The Potency was 8.9 nM (active).

With `O=C(NO)c1ccc(C2=Nc3ccccc3Oc3ccccc32)cc1` as the compound, how does the Potency read?
The Potency was 22400 nM (active).

For `CCN(CC)CCSC(=O)C(c1ccccc1)c1ccccc1`, which activity (max response) is on record?
The activity (max response) was -19.1%.

With `C=CC(=O)Nc1cc(Nc2nccc(-c3cn(C)c4ccccc34)n2)c(OC)cc1N(C)CCN(C)C` as the compound, how does the Potency read?
The Potency was 2000 nM (active).

For `c1cnc(N2CCN(Cc3ccc4c(c3)OCO4)CC2)nc1`, which activity (max response) is on record?
The activity (max response) was 6.56%.

For `COc1cc(O)cc(O)c1`, which activity (max response) is on record?
The activity (max response) was -2.38%.

With `N#Cc1c(N)nc(N)nc1N[C@H](c1nc2c(F)ccc(Cl)c2c(=O)n1-c1cccnc1)C1CC1` as the compound, how does the activity (max response) read?
The activity (max response) was -22.7%.

Which activity (max response) does the source give for `Cc1c(F)ccc(C(=O)Nc2cc([N+](=O)[O-])ccc2N2CCN(C)CC2)c1Cl` here?
The activity (max response) was -19.1%.

Which activity (max response) does the source give for `CN1CC[C@@H](NC(=O)Nc2ccc(C#N)cc2)C[C@@H]1c1nc2ccccc2[nH]1` here?
Its activity (max response) is -1.78%.

Which activity (max response) does the source give for `CCCC(=O)O[C@]1(C(=O)CC)CC[C@H]2[C@@H]3CCC4=CC(=O)CC[C@]4(C)[C@H]3[C@@H](O)C[C@@]21C` here?
The activity (max response) was 0.342%.

Which activity (max response) does the source give for `Nc1ccc(S(=O)(=O)NCc2ccccc2)cc1` here?
The activity (max response) was -7%.

For `CC1CCc2c(N3CCC(O)CC3)c(F)cc3c(=O)c(C(=O)O)cn1c23` (stereo not drawn), which activity (max response) is on record?
The activity (max response) was -4.15%.

For `CO[C@@H]1[C@@H](O)[C@H](O)[C@@H](n2c3c(Cl)cccc3c3c4c(c5c6cccc(Cl)c6[nH]c5c32)C(=O)NC4=O)O[C@H]1CO`, which Potency is on record?
Its Potency is 316 nM (active).
